# Results: PubChem BioAssay (NCI)
# The panel holds about 83,000 compounds, 20% with a hit somewhere; the sample as a whole holds those more often.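 Negative percent growth values reflect cell death: -40 means 40% of the cells present at the start died, and -100 means all died.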 Values without a mark were called inactive. Active and inactive are the calls of the source. How the source made its calls: active means growth percent below 10; inactive means the rest.
# Legend:
# HL-60(TB) leukemia = assay: NCI-60 one-dose screen, 48 h (100 = growth as untreated, 0 = no growth, -100 = all killed); settings: 10 µM unless noted
# MDA-MB-468 breast = assay: as above
smiles,measurement,setting,value
COc1ccc2[nH]c(=O)c(CSc3cccc(N)c3)cc2c1,growth,HL-60(TB) leukemia,51.3%
COc1ccc(C(=O)/C=C/c2ccc(OCc3ccccc3)c(OC)c2)cc1OC,growth,HL-60(TB) leukemia,5.55% (active)
CC1=C(C(=O)c2ccccc2)C(c2cccc3ccccc23)n2c(nc3ccccc32)N1 (centres undefined),growth,HL-60(TB) leukemia,58.6%
COc1cc(-c2nc3ccc(C)cc3[nH]2)ccc1OCc1nnc(-c2ccccc2Br)o1,growth,HL-60(TB) leukemia,69.5%
COc1ccc(OC)c(-n2cc(C#N)c(N)c2C(=O)c2ccc(Cl)cc2Cl)c1,growth,HL-60(TB) leukemia,2.46% (active)
C/C(=N\N=C\c1ccc(Cl)c([N+](=O)[O-])c1)c1ccc2c(c1)Nc1ccccc1S2,growth,HL-60(TB) leukemia,51%
O=C(NO)c1ccc(CNC(=O)[C@H]2Cc3c([nH]c4ccccc34)[C@H](c3ccc(Cl)cc3)N2)cc1,growth,HL-60(TB) leukemia,4.62% (active)
N#Cc1cnn(C(=O)c2ccccc2Br)c1NC(=O)c1ccc(Br)cc1Cl,growth,HL-60(TB) leukemia,107%
O=C(Nc1cccc(C(F)(F)F)c1)c1cncc(C#Cc2cnc3cccnn23)c1,growth,HL-60(TB) leukemia,29.9%
CCCn1cc(-c2nc(Nc3ccc(C(=O)NCCCCNc4cccc5c4C(=O)N(C4CCC(=O)NC4=O)C5=O)cc3)nc3[nH]ccc23)cn1 (centres undefined),growth,HL-60(TB) leukemia,-36.9% (active)
O=C(c1ccc(O)cc1)C1[C@H](c2ccccc2Br)[C@@H](c2ccccc2)NC12C(=O)Nc1ccc(Cl)cc12 (some centres undefined),growth,HL-60(TB) leukemia,-17.3% (active)
COc1ccc(NC(=O)Cn2c(/C=C/c3cccc(OC)c3)nc3ccccc3c2=O)cc1,growth,HL-60(TB) leukemia,94.6%
c1ccc(CSc2nnc(-c3ccc4nc(-c5ccccc5)[nH]c4c3)o2)cc1,growth,HL-60(TB) leukemia,83.5%
COc1ccc(/C=C/c2nc3ccccc3c(=O)n2CC(=O)Nc2ccc(Cl)cc2)cc1,growth,HL-60(TB) leukemia,96.2%
COc1ccc(C(=O)C[n+]2cccc3c4ccccc4ccc32)cc1,growth,HL-60(TB) leukemia,22%
COc1ccc(CCN2C(=O)/C(=C/c3csc(C#N)n3)SC2=S)cc1,growth,HL-60(TB) leukemia,-23.8% (active)
COc1ccc(-n2c(SCC(=O)NNS(=O)(=O)c3ccccc3)nc3ccc(Cl)cc3c2=O)cc1,growth,HL-60(TB) leukemia,107%
O=C(CSc1nnc(-c2ccc3nc(-c4ccc(Cl)cc4)[nH]c3c2)o1)Nc1ccc(Br)cc1,growth,HL-60(TB) leukemia,-22.3% (active)
Cc1ccc([C@H]2C(C(=O)c3ccc(Cl)cc3)C3(N[C@@H]2c2ccccc2)C(=O)Nc2ccccc23)cc1 (some centres undefined),growth,HL-60(TB) leukemia,-22.2% (active)
Cc1ccc2nc(-c3ccc(-c4nnc(SCC(=O)Nc5ccc(Cl)cc5)o4)cc3)[nH]c2c1,growth,HL-60(TB) leukemia,53.8%
NS(=O)(=O)c1ccc(NC(=O)CSc2ccc(-c3ccccc3)nn2)c(Br)c1,growth,HL-60(TB) leukemia,99.2%
COC(=O)c1cc(C(=O)CBr)n2c1ccc1c3ccccc3ccc12,growth,HL-60(TB) leukemia,49.3%
CC(=O)c1ccc2c(N)c(C(=O)Nc3ccc(C(F)(F)F)cc3)sc2n1,growth,HL-60(TB) leukemia,50%
C=CCSc1nnc(-c2c(C)nc3sccn23)o1,growth,HL-60(TB) leukemia,119%
N#Cc1cc(-c2ccnc(Nc3ccc(N4CCN(C5COC5)CC4)cc3)n2)ccc1N1CCCC1,growth,HL-60(TB) leukemia,48.1%
C=C1CC[C@@H]2[C@]3(C)COC(c4cn(-c5ccccc5)nc4-c4cccc([N+](=O)[O-])c4)O[C@@H]3CC[C@@]2(C)[C@@H]1C/C=C1/C(=O)OC[C@H]1O (some centres undefined),growth,HL-60(TB) leukemia,12.6%
CC(=O)Oc1ccccc1C(=O)NCCC[Se]C#N,growth,MDA-MB-468 breast; 10 µM unless noted,19%
CCOC(=O)C1C(C=C(C)C)C1(C)C (centres undefined),growth,MDA-MB-468 breast; 10 µM unless noted,107%
C[C@]12C[C@@H](CO)[C@H](O)C[C@@H]1CC[C@@H]1[C@@H]2CC[C@]2(C)[C@@H](O)CC[C@@H]12,growth,MDA-MB-468 breast; 10 µM unless noted,106%
Cc1ccc(C(=O)C2CN(C)CCC2(O)c2ccc(C)cc2)cc1 (centres undefined),growth,MDA-MB-468 breast; 10 µM unless noted,119%
COc1ccc(O)c(CNC(=O)CN2CCCC2=O)c1,growth,MDA-MB-468 breast; 10 µM unless noted,108%
O=c1[nH]c(=O)[nH]c(=O)[nH]1,growth,MDA-MB-468 breast; 10 µM unless noted,146%
CCOC(=O)[C@@H](C)C[C@H](Cc1ccccc1)NC(=O)c1csc([C@@H](C[C@H](C(C)C)N(C)C(=O)[C@@H](NC(=O)[C@H]2CCCCN2C)C(C)(C)C)OC(C)=O)n1,growth,MDA-MB-468 breast; 10 µM unless noted,10.7%
Cc1cc(N(CCCl)CCCl)ccc1C=Nc1ccc2ccccc2c1,growth,MDA-MB-468 breast; 10 µM unless noted,-9.8% (active)
CCCCCC1(CCBr)C(=O)NC(=O)NC1=O,growth,MDA-MB-468 breast; 10 µM unless noted,103%
CC12CCC3C(CC=C4CC(O)CCC43C)C1C/C(=C\N1CCOCC1)C2=O (centres undefined),growth,MDA-MB-468 breast; 10 µM unless noted,106%
CCOP(=O)(Cc1ccc(C#N)cc1)OCC,growth,MDA-MB-468 breast; 10 µM unless noted,108%
CN1C(=O)N[C@H]2[C@@H]3NC(=O)c4ccc(Br)n4[C@@H]3C[C@]21O,growth,MDA-MB-468 breast; 10 µM unless noted,-50.6% (active)
[N-]=[N+]=NC(C(=O)O)c1ccccc1 (centres undefined),growth,MDA-MB-468 breast; 10 µM unless noted,126%
CC1CN1CCCCN1CC1C (centres undefined),growth,MDA-MB-468 breast; 10 µM unless noted,101%
CCCCn1cc(C(=O)/C(C#N)=C/c2cc3ccccc3nc2Cl)c2cc(OC)ccc21,growth,MDA-MB-468 breast; 10 µM unless noted,104%
Cc1sc2c(c1C)C(c1ccc(Cl)cc1)=N[C@@H](CC(=O)OC(C)(C)C)c1nnc(C)n1-2,growth,MDA-MB-468 breast; 10 µM unless noted,-10.8% (active)
O=C(O)C(Cl)(Cl)C(F)(F)F,growth,MDA-MB-468 breast; 10 µM unless noted,106%
O=C(NC1=NCC[Se]1)c1ccccc1O,growth,MDA-MB-468 breast; 10 µM unless noted,93.1%
CCOC(=O)C1(c2ccccc2)CCN(CC(=O)c2ccc(NC(C)=O)cc2)CC1,growth,MDA-MB-468 breast; 10 µM unless noted,110%
Cc1ccc(C(=O)O[C@H](C(=O)O)[C@H](OC(=O)c2ccc(C)cc2)C(=O)O)cc1,growth,MDA-MB-468 breast; 10 µM unless noted,103%
CC(=O)OCC1O[C@@H]([S-])C(OC(C)=O)[C@H](OC(C)=O)[C@@H]1OC(C)=O.[Au+].c1ccc(CN2[CH-]N(Cc3ccccc3)C(c3ccccc3)=C2c2ccccc2)cc1,growth,MDA-MB-468 breast; 10 µM unless noted,-61.7% (active)
O=[N+]([O-])c1cccc([As]=[As]c2cccc([N+](=O)[O-])c2)c1 (centres undefined),growth,MDA-MB-468 breast; 10 µM unless noted,-78.5% (active)
CCCCNC(c1ccc(Cl)cc1)C(O)c1ccc(Cl)cc1 (centres undefined),growth,MDA-MB-468 breast; 10 µM unless noted,-14.6% (active)
COC(=O)C12CC(NC(=O)c3csc([C@@H](C[C@H](C(C)C)N(C)C(=O)[C@@H](NC(=O)[C@H]4CCCCN4C)C4CC4)OC(C)=O)n3)(C1)C2,growth,MDA-MB-468 breast; 10 µM unless noted,30.1%
CC(=O)O[C@H]1CC[C@H]2[C@@H]3CC[C@H]4CC=C(C)C[C@]4(C)[C@H]3CC[C@]12C,growth,MDA-MB-468 breast; 10 µM unless noted,105%
C[C@]12CC[C@H]3[C@@H](C[C@@H]4SC(Nc5cccc(F)c5)=N[C@@]45CC(=O)CC[C@]35C)[C@@H]1CCC2=O,growth,MDA-MB-468 breast; 10 µM unless noted,-2.99% (active)
Cn1cc(-c2csc(-c3cn(CCCCN4CCOCC4)c4ccc(F)cc34)n2)c2cccnc21,growth,MDA-MB-468 breast; 10 µM unless noted,65%
CN1C(=O)C(=Cc2cn(Cc3ccccc3)c3ccccc23)C(=O)N(C)C1=O,growth,MDA-MB-468 breast; 10 µM unless noted,-49.5% (active)
COc1cccc2c1C(=O)c1c(O)c3c(c(O)c1C2=O)CC(O)(/C(C)=N/NC(=O)CCC(=O)N/N=C(\C)C1(O)Cc2c(O)c4c(c(O)c2C(OC2CC(N)C(O)C(C)O2)C1)C(=O)c1c(OC)cccc1C4=O)CC3OC1CC(N)C(O)C(C)O1 (centres undefined),growth,MDA-MB-468 breast; 10 µM unless noted,-35.7% [5 µM] (active)
CC/C(=C(\c1ccc(OCCN2CCOCC2)cc1)c1ccc(OC(=O)Cc2ccccc2)cc1)c1ccc(Cl)cc1,growth,MDA-MB-468 breast; 10 µM unless noted,104%
O=C(CBr)Nc1ccccc1,growth,MDA-MB-468 breast; 10 µM unless noted,108%
CC[C@H](C)[C@H](NC(=O)CN(C)C)C(=O)N(C)[C@H](C[C@@H](OC(C)=O)c1nc(C(=O)NC23CC(C(=O)OC)(C2)C3)cs1)C(C)C,growth,MDA-MB-468 breast; 10 µM unless noted,-14.9% (active)
C[C@]12CCc3sc(NCCc4ccccc4)nc3C1=CC[C@@H]1[C@@H]2CC[C@]2(C)C(=O)CC[C@@H]12,growth,MDA-MB-468 breast; 10 µM unless noted,32.9%
C[N+]1(C)CCCC1c1cccnc1 (centres undefined),growth,MDA-MB-468 breast; 10 µM unless noted,101%
O=C1C=C(N2C3C4CCC(C4)C32)C(=O)C=C1c1ccccc1 (centres undefined),growth,MDA-MB-468 breast; 10 µM unless noted,16.9%
C[C@]12CC[C@H](OC3OC(O)C(O)C(O)C3O)C=C1CCC1C2CC[C@]2(C)[C@@H](c3ccc(=O)oc3)CC[C@]12O (some centres undefined),growth,MDA-MB-468 breast; 10 µM unless noted,-63.8% (active)
COP(=O)(OC)C(O)c1ccc(Cl)cc1 (centres undefined),growth,MDA-MB-468 breast; 10 µM unless noted,108%
C/C=C(/C)C(=O)O[C@H]1CC[C@@]2(C)[C@@H]3CC[C@H]4[C@]5(O)C[C@H](O)[C@@]6(O)[C@@H](CN7C[C@@H](C)CC[C@H]7[C@@]6(C)O)[C@]5(O)C[C@@]42O[C@@]13O,growth,MDA-MB-468 breast; 10 µM unless noted,106%
CCCC[C@H](NC(=O)[C@H]1CCCN1C)C(=O)N(C)[C@H](C[C@@H](OC(C)=O)c1nc(C(=O)N[C@@H](Cc2ccccc2)C[C@H](C)C(=O)OCC)cs1)C(C)C,growth,MDA-MB-468 breast; 10 µM unless noted,7.04% (active)
CC(=O)OCC1OC([S-])C(OC(C)=O)C(OC(C)=O)C1OC(C)=O.[Au+].c1ccc(CN2[CH-]N(Cc3ccccc3)C(c3ccccc3)=C2c2ccccc2)cc1,growth,MDA-MB-468 breast; 4.75 µM,-23.8% (active)
same,growth,MDA-MB-468 breast; 10 µM,-41.9% (active)
S=C(SSC(=S)N1CCCCC1)N1CCCCC1,growth,MDA-MB-468 breast; 10 µM,98.1%
same,growth,MDA-MB-468 breast; 100 µM,-62.8% (active)
